# Test results from ChEMBL document CHEMBL4303122, “Identification of potential treatments for COVID-19 through artificial intelligence-enabled phenomic analysis of human cells infected with SARS-CoV-2” (2020).
# In all, about 1,600 compounds were measured (“Hit score”: median about 0.13, highest 2% from about 0.46 on). For the sample, the highest values were picked, then their nearest neighbours and some compounds at random.
# Tested on: SARS-CoV-2
# Test: Antiviral activity against SARS-CoV-2 (USA-WA1/2020 strain) measured by imaging in HRCE cells at MOI 0.4 after 96 hrs (reported as hit score from 0-1 for on-disease vs off-disease activity: scores >0.6 considered hits)
# Assay type: functional, Homo sapiens
row,SMILES,Hit score
1,Brc1ccc(NC2C3CC4CC(C3)CC2C4)cc1 (stereo not drawn),0.3495
2,Cc1ccc2c(c1)[C@]13CCCC[C@@H]1[C@H](C2)N(C)CC3 [DIMEMORFAN],0.08461
3,CC(C)(C)NCC(O)c1ccccc1Cl (stereo not drawn) [TULOBUTEROL],-0.01366
4,CC(=O)[C@@]1(O)CC[C@H]2[C@@H]3CCC4=CC(=O)CCC4=C3[C@@H](c3ccc(N(C)C)cc3)C[C@@]21C [ULIPRISTAL],0.1448
5,CC(C)OC(=O)[C@H](C)N[P@@](=O)(OC[C@H]1O[C@@H](n2ccc(=O)[nH]c2=O)[C@](C)(F)[C@@H]1O)Oc1ccccc1,0.2594
6,O=[N+]([O-])/N=C1\NCCN1Cc1ccc(Cl)nc1 [IMIDACLOPRID],0.158
7,COc1ccc(-c2cc(=O)c3c(O)c(OC)c(O)cc3o2)cc1OC [EUPATILIN],0.2352
8,CC1(C)C(/C=C/C=C/C=C/C=C2\N(CCCCS(=O)(=O)[O-])c3ccc4ccccc4c3C2(C)C)=[N+](CCCCS(=O)(=O)[O-])c2ccc3ccccc3c21.[Na+] [INDOCYANINE GREEN],0.2338
9,CC(C)NC[C@H](O)COc1ccc(CCOCC2CC2)cc1 [LEVOBETAXOLOL],0.4949
10,Cc1ccc(C(=O)Nc2ccc(CN3CCN(C)CC3)c(C(F)(F)F)c2)cc1C#Cc1cnc2cccnn12 [PONATINIB],0.5086
11,CO[C@@]1(NC(=O)CSC[C@@H](N)C(=O)O)C(=O)N2C(C(=O)O)=C(CSc3nnnn3C)CS[C@@H]21 [CEFMINOX],0.1316
12,Cl.OC[C@H]1NC[C@@H](O)[C@@H](O)[C@@H]1O,0.1457
13,C[N+]1(CC2CC2)[C@@H]2C[C@@H](OC(=O)[C@H](CO)c3ccccc3)C[C@H]1[C@@H]1O[C@@H]12 (stereo partly drawn) [CIMETROPIUM],0.08586
14,C#C[C@]1(OC(C)=O)CC[C@H]2[C@@H]3CCC4=CC(=O)CC[C@@H]4[C@H]3CC[C@@]21C [NORETHINDRONE ACETATE],0.06494
15,Cc1ccc(Cl)c(OCC(O)CNC(C)(C)C)c1 (stereo not drawn) [BUPRANOLOL],0.4669
16,CC(C)Cc1ccc(C(C)C(=O)OCc2ccccn2)cc1 (stereo not drawn) [IBUPROFEN PICONOL],0.1126
17,O=C(O)[C@@H]1CCCN1 [PROLINE],0.14
18,C=C1/C(=C\C=C2/CCC[C@]3(C)[C@@H]([C@H](C)OCCC(C)(C)O)CC[C@@H]23)C[C@@H](O)C[C@@H]1O [MAXACALCITOL],-0.1282
